{"source": "PubChem BioAssay (EPA / NIEHS)", "key": {"[1]": {"assay": "TOX21_p53_BLA_p2_viability: Viability Assessment in the Tox21 HCT-116 p53 Agonism Beta-lactamase Assay, Phase 2 (AID 2283591);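 further: actives lower the ATP signal meaning cytotoxicity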", "outline": "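HCT-116 p53-bla cells (4000/well) rested 5 h at 37C, then received compounds in DMSO (217-fold dilution) for 16 h at 37C, 5% CO2. After the CCF4 read, CellTiter-Glo was added; ATP luminescence was read after 30 min at room temperature.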"}, "[2]": {"biological_target": "Cellular tumor antigen p53 (Homo sapiens) (UniProt P04637)", "sequence (P04637 whole entry, looked up)": "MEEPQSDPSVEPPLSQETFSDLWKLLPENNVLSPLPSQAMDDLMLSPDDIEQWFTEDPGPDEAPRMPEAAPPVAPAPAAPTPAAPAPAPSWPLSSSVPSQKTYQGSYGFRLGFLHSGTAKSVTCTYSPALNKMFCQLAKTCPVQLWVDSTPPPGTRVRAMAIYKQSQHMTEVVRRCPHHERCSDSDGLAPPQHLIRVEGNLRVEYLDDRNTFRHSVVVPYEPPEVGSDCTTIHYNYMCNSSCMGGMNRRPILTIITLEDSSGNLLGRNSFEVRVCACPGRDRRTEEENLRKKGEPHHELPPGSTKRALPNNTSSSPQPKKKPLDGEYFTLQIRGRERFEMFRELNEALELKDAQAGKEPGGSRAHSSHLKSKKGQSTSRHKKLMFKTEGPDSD", "assay": "TOX21_p53_BLA_p2_ratio: Tox21 HCT-116 p53 Agonism Beta-lactamase Assay, Ratio, Phase 2 (AID 2283592)", "outline": "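First, HCT116 reporter cells settle for 5 h at 37C. Next, DMSO compound solutions are pinned in (217-fold dilution) and left 16 h. Finally, CCF4-AM substrate is loaded 2 h at room temperature and the 460/530 nm ratio read.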"}, "[3]": {"biological_target": "Cellular tumor antigen p53 (Homo sapiens) (UniProt P04637)", "assay": "TOX21_p53_BLA_p5_ratio: Tox21 HCT-116 p53 Agonism Beta-lactamase Assay, Ratio, Phase 5 (AID 2283599)", "outline": "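HCT-116 cells carrying a p53-inducible beta-lactamase reporter were seeded at 4000 cells/well and dosed after 5 h with compound in DMSO (217-fold dilution). After 16 h at 37C, CCF4-AM substrate was added for 2 h, and the 460/530 nm emission ratio was scored as gain-of-signal versus DMSO.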"}, "[4]": {"assay": "TOX21_p53_BLA_p5_viability: Viability Assessment in the Tox21 HCT-116 p53 Agonism Beta-lactamase Assay, Phase 5 (AID 2283600)", "outline": "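Decreased CellTiter-Glo luminescence denotes lost viability. Exposure: 16 h at 37C, 5% CO2, with compounds from DMSO stocks diluted 217-fold in wells of 4000 cells.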"}, "[5]": {"biological_target": "Cellular tumor antigen p53 (Homo sapiens) (UniProt P04637)", "assay": "TOX21_p53_BLA_p4_ratio: Tox21 HCT-116 p53 Agonism Beta-lactamase Assay, Ratio, Phase 4 (AID 2283601)", "outline": "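HCT116 cells carrying an inducible beta-lactamase reporter were plated at 4000 cells/well, rested 5 h, then exposed to compounds in DMSO (217-fold dilution) for 16 h at 37C. CCF4-AM substrate was loaded 2 h at room temperature; 460/530 nm emission ratio scored gain-of-signal versus DMSO.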"}, "[6]": {"assay": "TOX21_p53_BLA_p3_viability: Viability Assessment in the Tox21 HCT-116 p53 Agonism Beta-lactamase Assay, Phase 3 (AID 2283593);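 further: cells exposed to compound for 16 h before reading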", "outline": "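HCT-116 cells (4000/well) rested 5 h at 37C, then got DMSO compounds by pin tool (217-fold dilution) for 16 h at 37C, 5% CO2. After the bla read, CellTiter-Glo was added and luminescence read at 30 min, room temperature.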"}, "[7]": {"biological_target": "Cellular tumor antigen p53 (Homo sapiens) (UniProt P04637)", "assay": "TOX21_p53_BLA_p3_ratio: Tox21 HCT-116 p53 Agonism Beta-lactamase Assay, Ratio, Phase 3 (AID 2283596)", "outline": "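Cells were seeded at 4000/well, rested 5 h at 37C, then dosed with DMSO compound solutions (217-fold dilution) for 16 h. CCF4-AM substrate was loaded for 2 h at room temperature, and the 460/530 nm emission ratio was fitted for gain of signal versus DMSO.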"}, "[8]": {"assay": "TOX21_p53_BLA_p4_viability: Viability Assessment in the Tox21 HCT-116 p53 Agonism Beta-lactamase Assay, Phase 4 (AID 2283597);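 further: hits lower the luminescence signal meaning cytotoxicity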", "outline": "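4000 HCT116 cells per well; 5 h attachment; compounds from DMSO, 217-fold dilution; 16 h at 37C. Then CCF4-AM, 2 h RT, followed by CellTiter-Glo, 30 min RT, luminescence. Decrease = cytotoxicity.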"}}, "note": "Inconclusive results are not listed. Activity calls are given as the source filed them. How the source made its calls: active means hit-call score of the fitted dose curve at least 0.9, where 1 is the maximum; inconclusive means response in the unintended direction; inactive means score below 0.9."}
{"smiles": "CC(=O)OCC(=O)[C@H]1CC[C@H]2[C@@H]3CC[C@H]4C[C@H](O)CC[C@]4(C)[C@H]3C(=O)C[C@]12C", "values": [{"measurement": "outcome", "setting": "[1]", "result": "inactive"}, {"measurement": "outcome", "setting": "[2]", "result": "inactive"}, {"measurement": "outcome", "setting": "[3]", "result": "inactive"}, {"measurement": "outcome", "setting": "[4]", "result": "inactive"}, {"measurement": "outcome", "setting": "[5]", "result": "inactive"}]}
{"smiles": "COc1ccc2c(c1OC)C(=O)O[C@@H]2[C@H]1c2cc3c(cc2CCN1C)OCO3", "values": [{"measurement": "outcome", "setting": "[1]", "result": "inactive"}, {"measurement": "outcome", "setting": "[6]", "result": "inactive"}, {"measurement": "outcome", "setting": "[7]", "result": "inactive"}, {"measurement": "outcome", "setting": "[3]", "result": "inactive"}, {"measurement": "outcome", "setting": "[4]", "result": "inactive"}, {"measurement": "outcome", "setting": "[5]", "result": "inactive"}]}
{"smiles": "CO[C@H]1[C@@H](O)C[C@H](O[C@H]2[C@@H](O)C[C@H](O[C@H]3[C@@H](O)C[C@H](O[C@H]4CC[C@@]5(C)[C@H](CC[C@@H]6[C@@H]5C[C@@H](O)[C@]5(C)[C@@H](C7=CC(=O)OC7)CC[C@]65O)C4)O[C@@H]3C)O[C@@H]2C)O[C@@H]1C", "values": [{"measurement": "AC50", "setting": "[1]", "result": "109 nM (active)"}, {"measurement": "AC50", "setting": "[6]", "result": "101 nM (active)"}, {"measurement": "outcome", "setting": "[7]", "result": "inactive"}, {"measurement": "AC50", "setting": "[8]", "result": "98.4 nM (active)"}, {"measurement": "AC50", "setting": "[4]", "result": "83.6 nM (active)"}, {"measurement": "outcome", "setting": "[5]", "result": "inactive"}]}
{"smiles": "CCOS(C)(=O)=O", "values": [{"measurement": "outcome", "setting": "[1]", "result": "inactive"}, {"measurement": "outcome", "setting": "[6]", "result": "inactive"}, {"measurement": "outcome", "setting": "[7]", "result": "inactive"}, {"measurement": "outcome", "setting": "[8]", "result": "inactive"}, {"measurement": "outcome", "setting": "[3]", "result": "inactive"}, {"measurement": "outcome", "setting": "[5]", "result": "inactive"}]}
{"smiles": "C[C@@H]1O[C@@H](O[C@@H]2C=C3CC[C@@H]4[C@H](CC[C@]5(C)[C@@H](c6ccc(=O)oc6)CC[C@]45O)[C@@]3(C)CC2)[C@H](O)[C@H](O)[C@H]1O", "values": [{"measurement": "AC50", "setting": "[1]", "result": "9.27 nM (active)"}, {"measurement": "AC50", "setting": "[6]", "result": "13.4 nM (active)"}, {"measurement": "outcome", "setting": "[7]", "result": "inactive"}, {"measurement": "AC50", "setting": "[8]", "result": "12.3 nM (active)"}, {"measurement": "outcome", "setting": "[3]", "result": "inactive"}, {"measurement": "AC50", "setting": "[4]", "result": "10.8 nM (active)"}]}
{"smiles": "CCC1(c2ccccc2)C(=O)NC(=O)N(C(=O)c2ccccc2)C1=O", "note": "(stereo not drawn)", "values": [{"measurement": "outcome", "setting": "[1]", "result": "inactive"}, {"measurement": "outcome", "setting": "[6]", "result": "inactive"}, {"measurement": "outcome", "setting": "[7]", "result": "inactive"}, {"measurement": "outcome", "setting": "[8]", "result": "inactive"}, {"measurement": "outcome", "setting": "[4]", "result": "inactive"}, {"measurement": "outcome", "setting": "[5]", "result": "inactive"}]}
{"smiles": "COC(C)(C)CCCC(C)C/C=C/C(C)=C/C(=O)OC(C)C", "note": "(stereo not drawn)", "values": [{"measurement": "outcome", "setting": "[1]", "result": "inactive"}, {"measurement": "outcome", "setting": "[6]", "result": "inactive"}, {"measurement": "outcome", "setting": "[7]", "result": "inactive"}, {"measurement": "outcome", "setting": "[8]", "result": "inactive"}, {"measurement": "outcome", "setting": "[3]", "result": "inactive"}, {"measurement": "outcome", "setting": "[4]", "result": "inactive"}, {"measurement": "outcome", "setting": "[5]", "result": "inactive"}]}
{"smiles": "CC(=O)C(C)(C)C", "values": [{"measurement": "outcome", "setting": "[1]", "result": "inactive"}, {"measurement": "outcome", "setting": "[2]", "result": "inactive"}, {"measurement": "outcome", "setting": "[3]", "result": "inactive"}, {"measurement": "outcome", "setting": "[4]", "result": "inactive"}, {"measurement": "outcome", "setting": "[5]", "result": "inactive"}]}
{"smiles": "c1ccc2c(c1)Sc1ccccc1N2CC1CN2CCC1CC2", "note": "(stereo not drawn)", "values": [{"measurement": "outcome", "setting": "[1]", "result": "inactive"}, {"measurement": "outcome", "setting": "[6]", "result": "inactive"}, {"measurement": "outcome", "setting": "[7]", "result": "inactive"}, {"measurement": "AC50", "setting": "[8]", "result": "29100 nM (active)"}, {"measurement": "outcome", "setting": "[4]", "result": "inactive"}]}
{"smiles": "Nc1ccccc1C(=O)O", "values": [{"measurement": "outcome", "setting": "[1]", "result": "inactive"}, {"measurement": "outcome", "setting": "[6]", "result": "inactive"}, {"measurement": "outcome", "setting": "[7]", "result": "inactive"}, {"measurement": "outcome", "setting": "[3]", "result": "inactive"}, {"measurement": "outcome", "setting": "[4]", "result": "inactive"}, {"measurement": "outcome", "setting": "[5]", "result": "inactive"}]}
